The record followed here is PubChem BioAssay (Tox21).

“And” between values parts separate entries of the source, which are not always exact repeats. Equal values may be shown once. Results filed as inconclusive are left out. Some compounds were tested as several samples or in several runs, with calls that do not always agree. The source made the active and inactive calls. Unless noted, the call rests on the fitted dose curve; in most records, active means well fitted curve in the direction sought with a large enough effect in the repeat runs; inconclusive means weak or mixed curves; inactive means no such curve, though single readings can be large; an effect the other way counts as inactive or inconclusive.

Test [1] concerns the target Retinoic acid receptor RXR-alpha (Homo sapiens) (UniProt P19793). Description: qHTS assay to identify small molecule agonists of the RXR signaling pathway (AID 1159527; calls by dose curve; further: nearly all actives have a fitted effect of over 35% in size). In outline:
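Read-out: beta-lactamase FRET ratio (405 nm excitation, 460 and 530 nm emission) after 2 hr substrate loading at room temperature. Cells were RXR-alpha-UAS-bla HEK 293T treated with compounds for 16 hr in 2% charcoal-stripped FBS medium.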

Test [2] is described as follows: qHTS assay to identify small molecule agonists of the RXR signaling pathway - cell viability counter screen (AID 1159529). Further: nearly all actives have a fitted effect of over 50% in size. Further: potency means the concentration at half of the fitted maximal effect. Put shortly:
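HEK 293T RXRa-bla cells, 2% CS-FBS; 5 h settle; cpd 16 h 37 C, 5% CO2; CellTiter-Glo 30 min RT, luminescence. Tetraoctyl ammonium bromide as positive control.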

The nature of test [3]: qHTS assay to identify small molecule antagonists of the retinoid acid receptor (RAR) signaling pathway - cell viability counter screen (AID 1159551). Further: nearly all actives have a fitted effect of over 35% in size. Put shortly:
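Luminescent ATP quantitation (CellTiter-Glo) gave cell viability in C3RL4 cells exposed to test chemicals for 6 h at 37 C alongside 1 uM final retinol.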

The nature of test [4]: qHTS assay to identify small molecule antagonists of the estrogen related receptor (ERR) signaling pathway from Tox21 library - cell viability counter screen (AID 1224834). Further: nearly all actives have a fitted effect of over 30% in size. Further: potency means the concentration at half of the fitted maximal effect. In outline: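 Fluorescence from CellTiter-Fluor gives the viability read-out, taken 30 min after reagent addition. Before that, ERR cells seeded 6 h earlier were incubated with compounds for 17.5 h at 37 C.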

Test [5] has as its target Luciferin 4-monooxygenase (Photinus pyralis) (UniProt P08659). Briefly: qHTS assay to identify small molecule inhibitors of firefly luciferase (AID 1224835). Further: series mostly up to about 120 µM; nearly all actives have a fitted effect of over 25% in size. Put shortly: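 Quantitative HTS format; KM concentrations of both substrates. Purified P. pyralis FLuc activity quantified from luminescence images.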
Test [6] in a line: qHTS assay to identify small molecule agonists of the constitutive androstane receptor (CAR) signaling pathway - cell viability counter screen (AID 1224836). Further: nearly all actives have a fitted effect of over 45% in size. Further: potency means the concentration at half of the fitted maximal effect. In outline: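 HepG2-CYP2B6-hCAR, 2500 cells/well, 4 h pre-incubation; cpd 15 conc + PK11195 0.75 uM final; 23 h, 37 C/5% CO2; CellTiter-Fluor, fluorescence.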
Test [7] is described as follows: qHTS assay to identify small molecule antagonists of the constitutive androstane receptor (CAR) signaling pathway - cell viability counter screen (AID 1224837). Further: nearly all actives have a fitted effect of over 45% in size. Further: potency means the concentration at half of the fitted maximal effect. In outline:
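HepG2-CYP2B6-hCAR cells, 2500/well, 4 hr pre-incubation; compound titration, 15 conc.; CITCO 50 nM final; 23 hr, 37 C/5% CO2; CellTiter-Fluor, fluorescence intensity.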

Test [8] concerns the target Nuclear receptor subfamily 1 group I member 3 (Homo sapiens) (UniProt Q14994). Briefly: qHTS assay to identify small molecule antagonists of the constitutive androstane receptor (CAR) signaling pathway (AID 1224838).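 Further: HepG2 cells stably expressing hCAR with CYP2B6 luciferase reporter stimulated by CITCO; nearly all actives have a fitted effect of over 40% in size.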 Further: potency means the concentration at half of the fitted maximal effect. In outline:
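HepG2-CYP2B6-hCAR cells; 4 h pre-incubation; cpd (15 conc) + CITCO 50 nM final; 24 h, 37 C/5% CO2; ONE-Glo, luminescence.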

Test [9] has the same target. Description: qHTS assay to identify small molecule agonists of the constitutive androstane receptor (CAR) signaling pathway (AID 1224839).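 Further: HepG2 cells stably carrying human CAR and a CYP2B6 luciferase reporter; series mostly up to about 92 µM; nearly all actives have a fitted effect of over 15% in size.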 Put shortly:
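HepG2-CYP2B6-hCAR cells, 2500/well, 4 h pre-incubation; compounds 15 conc.; PK11195 0.75 uM final; 24 h, 37 C/5% CO2; ONE-Glo luciferase read.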

A short description of test [10]: qHTS assay to identify small molecule antagonists of the estrogen related receptor signaling pathway with the pleiotropic PPARgamma coactivator (PGC) from Tox21 10K library - cell viability counter screen (AID 1224840; active means well fitted cell-killing curve with a large enough effect in the repeat runs, not every such curve was filed as active; further: nearly all actives have a fitted effect of over 40% in size; further: potency means the concentration at half of the fitted maximal effect). Put shortly:
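PGC/ERR cells, 2,000/well; 6 h pre-incubation 37 C/5% CO2; cpd in DMSO via pin tool; 17.5 h 37 C; CellTiter-Fluor, 30 min; fluorescence.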

The nature of test [11]: qHTS assay to identify small molecule antagonists of the retinoic acid receptor (RAR) signaling pathway (AID 1159552; further: nearly all actives have a fitted effect of over 50% in size). Put shortly: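 Cells of the C3RL4 line were seeded, incubated overnight, then dosed with compounds in DMSO followed immediately by retinol (1 uM final). Six hours later luciferase detection reagent went in; signal was measured after 30 min at RT.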
Test [12] in a line: qHTS assay to identify small molecule agonists of the retinoic acid receptor (RAR) signaling pathway (AID 1159553). Put shortly:
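Luminescence from a RARE-driven luciferase reporter in C3RL4 cells served as the read-out, measured after 30 min with detection reagent at room temperature. Compounds in DMSO were applied for 6 hr at 37 C following overnight seeding.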

The nature of test [13]: qHTS assay to identify small molecule antagonists of the estrogen related receptor (ERR) signaling pathway - cell viability counter screen (AID 1224818). Further: series mostly up to about 46 µM. In outline:
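Multiplexed counter screen to separate cytotoxic compounds from true ERR modulators. ERR cells received DMSO-dissolved compounds after a 6 h pre-incubation, were exposed 17.5 h at 37 C, then assayed with CellTiter-Fluor fluorescence.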

A short description of test [14]: qHTS assay to identify small molecule antagonists of the estrogen related receptor (ERR) signaling pathway (AID 1224819;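 further: luminescence from an ERR-driven luciferase reporter measured with One-Glo reagent; series mostly up to about 46 µM; nearly all actives have a fitted effect of over 50% in size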). In outline:
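Seed ERR cells 2,000/well; rest 6 h at 37 C/5% CO2; pin compounds in DMSO; incubate 18 h at 37 C; add One-Glo; wait 30 min at room temperature; measure luminescence.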

Test [15] in a line: qHTS assay to identify small molecule agonists of the estrogen related receptor (ERR) signaling pathway (AID 1224820). Put shortly:
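Quantitative HTS of the LOPAC library used NTP ERR reporter cells treated 18 h at 37 C. Signal is luminescence after One-Glo addition and a 30 min room-temperature incubation.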

Test [16] has as its system estrogen-related receptor alpha (ERRalpha) with PGC-1alpha coactivator, human. Briefly: qHTS assay to identify small molecule antagonists of the estrogen related receptor signaling pathway with the pleiotropic PPARgamma coactivator (PGC) (AID 1224821; calls by dose curve;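 further: series mostly up to about 46 µM; lower luminescence signal means antagonism of PGC/ERR signalling; nearly all actives have a fitted effect of over 50% in size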). Put shortly:
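Quantitative HTS for antagonism: PGC/ERR cells received compounds after 6 h attachment and were incubated 18 h at 37 C, with luminescence (One-Glo) as the endpoint.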

A short description of test [17]: qHTS assay to identify small molecule antagonists of the estrogen related receptor signaling pathway with the pleiotropic PPARgamma coactivator (PGC) cell viability counter screen (AID 1224822; further: series mostly up to about 46 µM). In outline: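 Cells: PGC/ERR, 2,000/well, 1536-well format. Pre-incubation 6 h, 37 C/5% CO2. Compound exposure 17.5 h, 37 C. Detection: CellTiter-Fluor, 30 min, fluorescence.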

Test [18] can be described thus: qHTS assay to identify small molecule agonists of the estrogen related receptor signaling pathway with the pleiotropic PPARgamma coactivator (PGC) (AID 1224823). In outline:
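Cell-based luciferase assay in the NTP-supplied PGC/ERR line, 2,000 cells/well; 18 h compound exposure at 37 C, luminescence after One-Glo.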

A short description of test [19]: qHTS assay to identify small molecule antagonists of the estrogen related receptor signaling pathway with the pleiotropic PPARgamma coactivator (PGC) from Tox21 10K library (AID 1224841; call rule not given here; further: potency means the concentration at half of the fitted maximal effect). Put shortly: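 PGC/ERR cell line, 2,000 cells/well; 6 h pre-incubation 37 C/5% CO2; compounds (DMSO) pinned in; 18 h, 37 C; One-Glo, 30 min RT; luminescence.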
A short description of test [20]: qHTS assay to identify small molecule agonists of the estrogen related receptor signaling pathway with the pleiotropic PPARgamma coactivator (PGC) from Tox21 10K library (AID 1224842). Further: nearly all actives have a fitted effect of over 15% in size. In outline:
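PGC/ERR reporter cells (NTP line) were seeded 2,000 per well, rested 6 h at 37 C/5% CO2, then pin-dosed with compounds in DMSO for 18 h at 37 C; luciferase read by One-Glo luminescence after 30 min at room temperature.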

Luciferin 4-monooxygenase (Photinus pyralis), sequence (P08659 whole entry, looked up): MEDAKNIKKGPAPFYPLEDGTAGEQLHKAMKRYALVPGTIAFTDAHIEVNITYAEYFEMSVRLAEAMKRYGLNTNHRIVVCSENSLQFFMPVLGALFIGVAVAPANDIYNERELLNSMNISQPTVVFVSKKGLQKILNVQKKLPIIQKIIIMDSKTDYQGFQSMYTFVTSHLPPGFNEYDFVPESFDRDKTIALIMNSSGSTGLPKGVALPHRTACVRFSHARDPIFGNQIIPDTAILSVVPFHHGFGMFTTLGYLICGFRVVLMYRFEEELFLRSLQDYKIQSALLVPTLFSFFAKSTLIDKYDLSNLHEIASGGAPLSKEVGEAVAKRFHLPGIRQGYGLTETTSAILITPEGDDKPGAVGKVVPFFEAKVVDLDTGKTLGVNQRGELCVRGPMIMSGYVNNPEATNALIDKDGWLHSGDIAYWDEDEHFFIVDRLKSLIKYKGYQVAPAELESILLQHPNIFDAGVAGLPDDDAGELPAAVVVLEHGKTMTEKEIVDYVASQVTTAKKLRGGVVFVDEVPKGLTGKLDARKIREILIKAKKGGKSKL
Retinoic acid receptor RXR-alpha (Homo sapiens), sequence (P19793 whole entry, looked up): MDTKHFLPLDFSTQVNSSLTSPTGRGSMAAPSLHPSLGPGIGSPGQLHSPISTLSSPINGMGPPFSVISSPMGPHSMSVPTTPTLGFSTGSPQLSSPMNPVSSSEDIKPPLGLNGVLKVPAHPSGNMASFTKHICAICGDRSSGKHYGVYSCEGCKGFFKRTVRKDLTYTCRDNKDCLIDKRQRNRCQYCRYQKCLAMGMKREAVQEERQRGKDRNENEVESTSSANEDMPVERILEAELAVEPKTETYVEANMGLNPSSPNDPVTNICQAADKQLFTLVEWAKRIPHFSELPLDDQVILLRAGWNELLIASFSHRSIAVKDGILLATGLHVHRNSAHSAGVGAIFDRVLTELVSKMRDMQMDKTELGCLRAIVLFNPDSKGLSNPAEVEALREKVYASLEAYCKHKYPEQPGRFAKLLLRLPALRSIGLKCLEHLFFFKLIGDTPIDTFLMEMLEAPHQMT
Nuclear receptor subfamily 1 group I member 3 (Homo sapiens), sequence (Q14994 whole entry, looked up): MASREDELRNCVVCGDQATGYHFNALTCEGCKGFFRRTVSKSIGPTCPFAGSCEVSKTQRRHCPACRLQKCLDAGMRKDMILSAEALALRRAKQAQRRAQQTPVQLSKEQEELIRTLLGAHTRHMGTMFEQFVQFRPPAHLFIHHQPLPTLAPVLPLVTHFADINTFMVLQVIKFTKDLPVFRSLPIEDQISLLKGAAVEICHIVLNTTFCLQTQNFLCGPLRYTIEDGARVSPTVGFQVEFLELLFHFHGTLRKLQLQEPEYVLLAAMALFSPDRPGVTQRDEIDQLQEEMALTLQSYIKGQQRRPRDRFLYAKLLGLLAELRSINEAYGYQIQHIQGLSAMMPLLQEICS

In the case of `O=C(O)c1[nH]n(-c2ccc(S(=O)(=O)O)cc2)c(=O)c1N=Nc1ccc(S(=O)(=O)O)cc1`, the Potency result in test [1], in [2], in test [5], in [8] and in test [9] was “inactive” in each case. For the same compound, in [3], the result was inactive. Also, the Potency was 26.6 µM (active) and 27.4 µM (active) and 28.6 µM (active) in test [4]; 30.7 µM (active) and 45.4 µM (active) in test [6]; 48.7 µM (active) and 28.6 µM (active) in test [7]; 27.4 µM (active) and 45.4 µM (active) in test [10].
Turning to `O=C(C1CCCCC1)N1CC(=O)N2CCc3ccccc3C2C1` (stereo unspecified), the Potency entry in test [2], in test [11], in test [15], in test [18], in test [5] and in test [6] was “inactive” throughout. In addition, the Potency result in [7], in [9], in [10], in test [19] and in test [20] was “inactive” in each case. The outcome in test [3], in test [12], in [13], in test [14], in test [16] and in test [17] was inactive.
`O=S(=O)(O)NC1CCCCC1`: the Potency result in test [1], in [2], in test [11], in [4], in test [6] and in [7] was “inactive” throughout. Further, the Potency result in test [8], in [9] and in test [10] was “inactive” each time. Further, the result in [3] and in test [12] was inactive.
In the case of `NC(N)=NC(=O)c1nc(Cl)c(N)nc1N`, the Potency result in test [1], in test [2], in test [4], in [5], in test [6] and in [7] was “inactive” in each case. Moreover, the Potency entry in [9] and in test [10] was “inactive” each time. In addition, the compound was classed as inactive in test [3], in test [13] and in test [17]. Further, the Potency in [8] was 61.5 µM (active) and 50.4 µM (active) and inactive.
With `O=C(O)CCCCC(=O)O`, the Potency result in [1], in test [2], in test [4], in test [5], in test [6] and in test [7] was “inactive” throughout. For the same compound, in test [10], the Potency entry was “inactive”. Besides, in test [3], the call was inactive.
Consider `O=C(O)c1cccc([N+](=O)[O-])c1`, for which the Potency entry in test [1], in [2], in test [4], in test [5], in [6] and in [7] was “inactive” throughout. For the same compound, the Potency entry in test [10] is “inactive”. Besides, the result in [3] was inactive.
For `CC(=O)OCC(COC(C)=O)OC(C)=O`, the Potency result in test [1], in test [2], in [4], in test [5], in test [6] and in test [7] was “inactive” in each case. In addition, the Potency entry in test [10], in test [19] and in test [20] was “inactive” in each case. Moreover, the call in [3] was inactive.
As for `c1ccc2[nH]ccc2c1`, the Potency result in test [1], in [5] and in test [20] was “inactive” each time. Moreover, the Potency in test [2] was 48.2 µM (active) and inactive; in test [4], 26.9 µM (active) and inactive; in test [10], 8.49 µM (active) and inactive; in test [19] it was 2.69 µM (active) and inactive. In test [3], the call was inactive.
Consider `NS(=O)(=O)c1cc(C(=O)O)c(NCc2ccco2)cc1Cl`, for which the Potency entry in test [2], in test [4], in [5], in test [6], in [7] and in [10] was “inactive” throughout. Also, the Potency entry in [19] and in test [20] was “inactive” each time. The compound was classed as inactive in test [3] and in [12].
Consider `O=C(O)/C=C\C(=O)O`, for which the Potency result in [1], in test [2], in [5], in test [6], in [7] and in test [8] was “inactive” throughout. Moreover, the call in test [3] was inactive.
On to `NC(=O)NC1NC(=O)NC1=O` (stereo unspecified), for which the Potency entry in test [1], in test [2], in [4], in test [5], in test [6] and in test [7] was “inactive” each time. Further, the Potency entry in [8], in test [9] and in test [10] was “inactive” throughout. Also, the compound was classed as inactive in test [3].
